From the supplement of paper PMC4466140

biological target: AgAbp1; test: SPOT peptide array binding signal intensity (averaged, normalized) (arbitrary units (background-subtracted, floor 0; scale differs between SH3 domains)); higher = stronger binding of the SH3 domain to the peptide
In short: (§1)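 To measure binding, SH3 domains from four yeast species were fused to GST, expressed in E. coli BL21(DE3) and purified on glutathione Sepharose. Each domain was incubated at 10 μg/ml overnight at 4°C on cellulose membranes with synthetic 15-mer peptides whose cysteines were replaced by serines. Anti-GST antibody, an HRP anti-mouse secondary and luminol were used for detection, and images were quantified with Genespotter. Reported binding signal is normalized, background-subtracted spot intensity averaged over replicates, in arbitrary units that differ between domains.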

Binder | SPOT peptide array binding signal intensity
NPNRRAPRRPLSTQH | 134

biological target: AgBbc1; test: as above
In short: as §1

Binder | SPOT peptide array binding signal intensity
NPNRRAPRRPLSTQH | 248

biological target: AgBem1-D1; test: as above
In short: as §1

Binder | SPOT peptide array binding signal intensity
NPNRRAPRRPLSTQH | 136

biological target: AgBzz1-D1; test: as above
In short: as §1

Binder | SPOT peptide array binding signal intensity
NPNRRAPRRPLSTQH | 18.5

biological target: AgBzz1-D2; test: as above
In short: as §1

Binder | SPOT peptide array binding signal intensity
NPNRRAPRRPLSTQH | 96

biological target: AgCyk3; test: as above
In short: as §1

Binder | SPOT peptide array binding signal intensity
NPNRRAPRRPLSTQH | 1

biological target: AgFus1; test: as above
In short: as §1

Binder | SPOT peptide array binding signal intensity
NPNRRAPRRPLSTQH | 492

biological target: AgHof1; test: as above
In short: as §1

Binder | SPOT peptide array binding signal intensity
NPNRRAPRRPLSTQH | 37.8

biological target: AgHse1; test: as above
In short: as §1

Binder | SPOT peptide array binding signal intensity
NPNRRAPRRPLSTQH | 1700

biological target: AgLsb1; test: as above
In short: as §1

Binder | SPOT peptide array binding signal intensity
NPNRRAPRRPLSTQH | 9.75

biological target: AgLsb4; test: as above
In short: as §1

Binder | SPOT peptide array binding signal intensity
NPNRRAPRRPLSTQH | 110

biological target: AgMyo5; test: as above
In short: as §1

Binder | SPOT peptide array binding signal intensity
NPNRRAPRRPLSTQH | 1.5

biological target: AgNbp2; test: as above
In short: as §1

Binder | SPOT peptide array binding signal intensity
NPNRRAPRRPLSTQH | 1950

biological target: AgRvs167; test: as above
In short: as §1

Binder | SPOT peptide array binding signal intensity
NPNRRAPRRPLSTQH | ≤ 0

biological target: AgSho1; test: as above
In short: as §1

Binder | SPOT peptide array binding signal intensity
NPNRRAPRRPLSTQH | 100

biological target: AgSla1-D1-D2; test: as above
In short: as §1

Binder | SPOT peptide array binding signal intensity
NPNRRAPRRPLSTQH | 484

biological target: AgSla1-D3; test: as above
In short: as §1

Binder | SPOT peptide array binding signal intensity
NPNRRAPRRPLSTQH | 18

biological target: CaAbp1-D1; test: as above
In short: as §1

Binder | SPOT peptide array binding signal intensity
NPNRRAPRRPLSTQH | 660

biological target: CaAbp1-D2; test: as above
In short: as §1

Binder | SPOT peptide array binding signal intensity
NPNRRAPRRPLSTQH | 806

biological target: CaBbc1; test: as above
In short: as §1

Binder | SPOT peptide array binding signal intensity
NPNRRAPRRPLSTQH | 1050

biological target: CaBem1-D1; test: as above
In short: as §1

Binder | SPOT peptide array binding signal intensity
NPNRRAPRRPLSTQH | 184

biological target: CaBzz1-D1; test: as above
In short: as §1

Binder | SPOT peptide array binding signal intensity
NPNRRAPRRPLSTQH | 90

biological target: CaBzz1-D2; test: as above
In short: as §1

Binder | SPOT peptide array binding signal intensity
NPNRRAPRRPLSTQH | 104

biological target: CaCyk3; test: as above
In short: as §1

Binder | SPOT peptide array binding signal intensity
NPNRRAPRRPLSTQH | 189

biological target: CaFus1; test: as above
In short: as §1

Binder | SPOT peptide array binding signal intensity
NPNRRAPRRPLSTQH | 374

biological target: CaHof1; test: as above
In short: as §1

Binder | SPOT peptide array binding signal intensity
NPNRRAPRRPLSTQH | ≤ 0

biological target: CaHse1; test: as above
In short: as §1

Binder | SPOT peptide array binding signal intensity
NPNRRAPRRPLSTQH | 108

biological target: CaLsb1; test: as above
In short: as §1

Binder | SPOT peptide array binding signal intensity
NPNRRAPRRPLSTQH | ≤ 0

biological target: CaLsb4; test: as above
In short: as §1

Binder | SPOT peptide array binding signal intensity
NPNRRAPRRPLSTQH | 330

biological target: CaMyo5; test: as above
In short: as §1

Binder | SPOT peptide array binding signal intensity
NPNRRAPRRPLSTQH | 1.5
